Laboratory results reported in PubChem BioAssay (NCI).
The panel holds about 79,000 compounds, 15% with a hit somewhere; the sample as a whole holds those more often. No stated cut-off is given here; in the data, active means growth inhibition above about 70%; inactive means the rest.

Assays:
[1] = NCI Yeast Anticancer Drug Screen. Data for the rad50 strain (AID 155);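 further: 0% = growth of vehicle-only cultures of the same strain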; details: S. cerevisiae rad50 strain growth inhibition; at 50.0 µM; stronger effect = higher value
How it was run: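 Relative growth inhibition (compound vs vehicle) was measured in yeast with a defined repair-gene alteration.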

[2] = NCI Yeast Anticancer Drug Screen. Data for the mec2-1 strain (AID 157); details: S. cerevisiae mec2-1 strain, at 50.0 µM, stronger effect = higher value
How it was run: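 mec2-1 yeast strain, carrying an alteration in DNA damage repair or cell cycle control, was exposed to compounds; growth inhibition was measured relative to vehicle-treated controls.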

[3] = NCI Yeast Anticancer Drug Screen. Data for the sgs1 mgt1 strain (AID 161);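 further: 0% = growth of cultures given vehicle only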; details: S. cerevisiae sgs1 mgt1 strain, at 50.0 µM, stronger effect = higher value
How it was run: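 Growth of a repair-deficient yeast mutant was monitored after compound treatment and expressed as inhibition relative to vehicle-treated cultures.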

[4] = NCI Yeast Anticancer Drug Screen. Data for the cln2 rad14 strain (AID 165);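 further: 0% = growth equal to vehicle treated cultures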; details: S. cerevisiae cln2 rad14 strain, at 50.0 µM, stronger effect = higher value
How it was run: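 Yeast carrying cln2 and rad14 alterations (cell cycle control and DNA damage repair) were exposed to compounds. Growth inhibition was measured against vehicle-treated controls.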

[5] = NCI Yeast Anticancer Drug Screen. Data for the bub3 strain (AID 167); details: S. cerevisiae bub3 mutant strain, at 50.0 µM, stronger effect = higher value
How it was run: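 Screening used yeast with an engineered genetic alteration affecting cell cycle control. Compound-exposed cultures were compared with vehicle cultures, and reduced growth was taken as inhibition.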

[6] = NCI Yeast Anticancer Drug Screen. Data for the mlh1 rad18 strain (AID 175); details: S. cerevisiae mlh1 rad18 strain growth inhibition; at 50.0 µM; stronger effect = higher value
How it was run: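 Growth inhibition of the yeast strain was measured after compound exposure and expressed relative to vehicle-treated controls. The strain carries defined defects in DNA damage repair.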

Measured: growth inhibition

COc1ccccc1NC(=O)C1=C(C)NC(C)=C(C(=O)Nc2ccccc2OC)C1c1ccc(C(C)C)cc1
inactive: [1] 18.2% | [2] 3.35% | [3] 11.8% | [4] 29.6% | [5] -11.8% | [6] 33.8%

CCOC(=S)SCCSC
inactive: [1] 11.7% | [2] 6.3% | [3] -1.45% | [4] 4.35% | [5] -3.6% | [6] 11.6%

O=[N+]([O-])c1ccc(S(=O)(=O)n2cccc2)cc1
inactive: [1] 0.9% | [2] 8.8% | [3] -8.05% | [4] -20.9% | [5] 3.6% | [6] -19.8%

COc1ccc(OC)c(NCc2ccccc2)c1
inactive: [1] -8.6% | [2] -2.5% | [3] -13.9% | [4] -88.5% | [5] -0.4% | [6] 3.65%

Cc1ccc2ccccc2c1CC(=O)NN
inactive: [1] 6.6% | [2] -26.8% | [3] -0.6% | [4] -25.2% | [5] 6.9% | [6] -8.95%

COc1ccc(C(=O)N2CCN(C)CC2)cc1OC
inactive: [1] 19.1% | [2] -3.95% | [3] -8.3% | [4] 13.4% | [5] -1.75% | [6] 4.2%

O=C1NC(N2CCCC(CO)C2)=N/C1=C\c1ccc(Cl)cc1 (stereo not drawn)
inactive: [1] 25.6% | [2] -10.9% | [3] -18.9% | [4] 23.6% | [5] -17.8% | [6] -19.1%

COc1cc(C=O)ccc1OC(=O)Nc1ccc(F)c([N+](=O)[O-])c1
inactive: [1] 0.8% | [2] 30.4% | [3] 19.1% | [4] -2.45% | [5] 28.1% | [6] 14.7%

COc1ccc(CC(O)CN2CCC(CCN)CC2)cc1 (stereo not drawn)
inactive: [1] -19.8% | [2] -7.45% | [3] -12.2% | [4] -47.9% | [5] 23.6% | [6] -5.65%

BrC1(Br)C2COCOCC21 (stereo not drawn)
inactive: [1] -9.6% | [2] -1.4% | [3] -1.05% | [4] 0.55% | [5] -4.75% | [6] 8.05%

CC1CCCCN1CCCO (stereo not drawn)
inactive: [1] 14.6% | [2] -32.4% | [3] -22.1% | [4] 3.05% | [5] -14.6% | [6] 17.4%

C/C(=C\C(=O)c1cccc([N+](=O)[O-])c1)c1cccc([N+](=O)[O-])c1
inactive: [1] 1.35% | [2] 15.3% | [3] 0.7% | [4] -21.6% | [5] 2.6% | [6] 29.6%

CCN(CC)CCCC(C)Nc1ccnc2c(Cl)cccc12 (stereo not drawn)
inactive: [1] 15.7% | [2] 14.3% | [3] 22.4% | [4] 22.6% | [5] 5.2% | [6] 2.4%

CC(=O)NNc1nc(C)c(C(=O)/C=C/C=C/c2ccccc2)s1
inactive: [1] -3.8% | [2] 39% | [3] 10.7% | [4] 10.3% | [5] 13.1% | [6] -21.8%

CC(=O)OCCc1nnnn1C
inactive: [1] 4.9% | [2] -9.95% | [3] -14.6% | [4] -22.5% | [5] 2.45% | [6] 10.4%

O=C(O)CCCc1ccc(N(CCO)CCO)cc1
inactive: [1] 5.3% | [2] 2.55% | [3] -3.1% | [4] 18% | [5] 8.05% | [6] 19%

COc1cc(C(=O)c2cocc2C(=O)c2ccc3c(c2)OCO3)cc(OC)c1OC
inactive: [1] -17.2% | [2] -33.3% | [3] -10.3% | [4] -18.4% | [5] -25.6% | [6] -14.8%

CCOC(=O)c1nc2cc(N3CCOCC3)c(F)cc2[nH]c1=O
inactive: [1] 16.9% | [2] 23.6% | [3] 23.2% | [4] 3.45% | [5] 28.2% | [6] 34%

CN(O)C(=O)Cc1ccccc1
inactive: [1] 3.5% | [2] 6.05% | [3] -0.1% | [4] 15.8% | [5] 13.9% | [6] 16.4%

CCCC1(C(=O)O)NC(=O)NC1=O (stereo not drawn)
inactive: [1] -4.7% | [2] -11.3% | [3] -14.7% | [4] -12.6% | [5] -1.1% | [6] -8.1%

O=C(O)CCC(=O)Nc1cc([N+](=O)[O-])ccc1OCc1ccccc1
inactive: [1] 3.75% | [2] -7.55% | [3] -5.35% | [4] -12.4% | [5] -0.95% | [6] 3.5%

CCCC(O)C(C)[N+](=O)[O-] (stereo not drawn)
inactive: [1] 7.25% | [2] 4.5% | [3] -0.65% | [4] 4.75% | [5] 4.2% | [6] 0.6%

O=[N+]([O-])c1ccc2[nH]c3nc4ncccc4nc3c2c1
inactive: [1] -3.4% | [2] 3.35% | [3] 4.7% | [4] -20.1% | [5] 0.25% | [6] 0.7%

CCn1ncc2ccc(N(CO)CO)cc21
inactive: [1] -2.4% | [2] 22.1% | [3] -13.6% | [4] -20.2% | [5] -22.6% | [6] 4.1%

CCOC(=O)C(NC(=O)c1ccccc1)(N1CCN(c2cc3c(cc2F)c(=O)c(C(=O)O)cn3CC)CC1)C(F)(F)F (stereo not drawn)
inactive: [1] -29.4% | [2] -34.4% | [3] -3.3% | [4] -18.4% | [5] -14.2% | [6] -20.8%

Cc1c(C)c2c(c(C)c1Cl)CC2(Cl)Cl
inactive: [1] 3.6% | [2] 4% | [3] -9.15% | [4] -41.8% | [5] -5.55% | [6] -9.5%

C=CCN=C1NC(=O)C(CC(=O)Nc2ccc(C)cc2)S1 (stereo not drawn)
inactive: [1] -22.6% | [2] -0.25% | [3] 0.25% | [4] 17.4% | [5] 7.05% | [6] 7.65%

O=c1oc2c(c(N(c3ccccc3)c3ccccc3)c1Cl)CCc1nc(-c3ccccc3)sc1-2
inactive: [1] 3% | [2] -1.25% | [3] -7.6% | [4] 10.8% | [5] -1.55% | [6] -14.9%

COc1ccc(NC(C)=O)cc1C1CCC(=O)N1 (stereo not drawn)
inactive: [1] 12.2% | [2] 7.25% | [3] -1.65% | [4] 10.1% | [5] -19% | [6] -23.6%

CC(=O)c1cc(C)c(O)c(C)c1
inactive: [1] -4.25% | [2] -8.8% | [3] 0.05% | [4] -4.05% | [5] -6.75% | [6] -5.55%

Nc1ncnc2c1[nH]c(=O)n2-c1ccccc1
inactive: [1] -46.6% | [2] -30.5% | [3] -16.6% | [4] -1.3% | [5] -17.1% | [6] -6.9%

NC(Cc1cc(I)c(O)c(I)c1)C(=O)O (stereo not drawn)
inactive: [1] -0.95% | [2] -6.05% | [3] -12.6% | [4] 8.2% | [5] 8.3% | [6] 1.35%

COC(=O)Nc1ccc(NC(=O)c2cscn2)c(NC(=O)OC)n1
inactive: [1] 1.55% | [2] 2.7% | [3] -2.3% | [4] -4.05% | [5] 5.75% | [6] -3.45%

O=S(=O)(NC/C=C/c1ccccc1)c1ccccc1
inactive: [1] -6.95% | [2] 16.7% | [3] -0.45% | [4] 26.9% | [5] 4.65% | [6] -39.9%

Cc1cc(O)c(C(C)C)cc1CN1CCCCC1
inactive: [1] 0% | [2] -25.1% | [3] -14.2% | [4] 0.15% | [5] -2.85% | [6] -3.3%

CSc1cc(=O)[nH]c(=O)[nH]1
inactive: [1] 16.9% | [2] 3.1% | [3] 4.2% | [4] 22.4% | [5] 3.8% | [6] 10.8%

CN1CCN(CC(=O)N2c3ccccc3Sc3cc4ccccc4cc32)CC1
inactive: [1] 2.3% | [2] -3.3% | [3] -30% | [4] -1.95% | [5] -13.7% | [6] 28.6%

COc1ccc(-n2c(=O)c(N=Nc3ccc(Cl)cc3)c(O)n(-c3ccc(I)cc3)c2=S)cc1
inactive: [1] 49.8% | [2] 5.45% | [3] 33.4% | [4] -3.7% | [5] 0.8% | [6] 22.4%
